Sfp inh: Sfp phosphopantetheinyl transferase inhibition. Q9F4F7. Biochemical Sfp PPTase activity, qHTS. AID 1490. Potency, µM, most hits filed as inhibitors. 310,000 compounds, 3.5% hits;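 note: the enzyme is Sfp with the accession as filed and its product quenches rhodamine fluorescence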
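Compounds were incubated with enzyme (final 15 nM) for 15 min at room temperature before substrate addition started the reaction. Fluorescence at 525 nm excitation, 598 nm emission was recorded immediately and after 30 minutes.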
BAZ2B block: blocks human BAZ2B; AlphaScreen BAZ2B-H3K14Ac peptide displacement; Potency, µM (doses to about 114 µM), most hits filed as inhibitors; 360,000 compounds, 4.4% hits; AID 504333; note: nearly all actives have a fitted effect of over 60% in size
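Inhibition is scored as reduced AlphaScreen emission. The BAZ2B/b-H3(5-23)K14Ac complex (50 nM each) in PBS pH 7.4, 0.01% Tween-20 meets compound (up to 110 uM) for 30 min at RT before bead addition.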
G9a block: G9a (human) methyltransferase inhibition | 350,000 compounds, 8.8% hits | G9a H3K9 monomethylation, AlphaScreen, 2 h | Q96KQ7 | Potency, µM (highest dose often 102 µM), usual class: inhibitors; note: nearly all actives have a fitted effect of over 75% in size
Target sequence (Q96KQ7 913-1193 limits assumed): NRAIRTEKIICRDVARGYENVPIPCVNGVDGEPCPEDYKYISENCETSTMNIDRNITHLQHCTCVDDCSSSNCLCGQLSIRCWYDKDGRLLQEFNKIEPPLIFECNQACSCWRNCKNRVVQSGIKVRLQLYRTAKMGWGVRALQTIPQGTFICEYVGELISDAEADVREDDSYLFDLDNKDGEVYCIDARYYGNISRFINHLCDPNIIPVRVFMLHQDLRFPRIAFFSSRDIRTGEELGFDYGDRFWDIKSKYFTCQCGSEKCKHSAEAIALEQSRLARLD
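Step 1: enzyme (final 20 nM) with compound, 15 min RT. Step 2: substrate peptide 500 nM and SAM 20 uM, 2 h RT. Step 3: anti-H3K9me1 antibody and AlphaScreen beads, 10 min, then plate read.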
HP1b chromo inh: HP1-beta chromodomain-methylated histone interaction inhibition; P83916; AlphaScreen HP1-beta / biotin-H3K9me3 peptide binding; Potency, µM (highest dose often 114 µM), hits mostly inhibitors; 390,000 compounds, 0.56% hits; note: nearly all actives have a fitted effect of over 70% in size
Target sequence (P83916 whole entry, looked up): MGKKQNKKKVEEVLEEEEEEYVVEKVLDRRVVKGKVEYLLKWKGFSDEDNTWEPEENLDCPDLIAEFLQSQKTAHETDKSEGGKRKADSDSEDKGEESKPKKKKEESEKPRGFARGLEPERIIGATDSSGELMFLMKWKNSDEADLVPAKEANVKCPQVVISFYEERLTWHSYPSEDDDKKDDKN
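HP1-beta protein (50 nM final) preincubated 30 min at room temperature with biotinylated H3(1-18)K9me3 peptide (50 nM) in PBS pH 7.4, 0.01% Tween-20, then compound added for 30 min. AlphaScreen streptavidin donor/nickel chelate acceptor beads (10 ug/mL final), 30 min dark, luminescence read.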
JMJD2A Tudor: JMJD2A Tudor domain (human) inhibition. AlphaScreen JMJD2A-Tudor / H3K4me3 peptide binding. Potency, µM (series often up to 114 µM), most hits filed as inhibitors. AID 504339. 390,000 compounds, 4.4% hits; note: nearly all actives have a fitted effect of over 50% in size
Of the large screens only hits and unclear results are named; the others gave an inactive call; ! = not confirmed by another sample. An excerpt weighted towards active compounds, which were near 12% of everything screened. Calls come from the whole dose curve; as a rule, active = well fitted curve in the direction sought with a large enough effect; inconclusive = small, poorly fitted or top-dose-only effect, or another doubt; inactive = no such curve, though single readings can be large; an effect the other way counts as inactive or inconclusive.

COc1ccc(Cl)cc1-n1nnc(-c2nsc(NC(=O)c3ccccc3Cl)n2)c1C	none (no result: Sfp inh)
COc1ccc(C(=O)c2coc3ccc(O)c(CN4CCCCC4)c23)cc1	G9a block 25µM
CC1(C)CNc2cc(N)ccc2S1	BAZ2B block 45µM, G9a block 3.5µM, HP1b chromo inh inconclusive, JMJD2A Tudor 45µM
COc1ccc(-c2cc3nc(C)c(CCC(=O)Nc4cccc(C(F)(F)F)c4)c(C)n3n2)c(OC)c1	G9a block inconclusive (no result: Sfp inh)
COCC(=O)N1CCC2(CC1)CN(C(c1ccccc1)c1ccccc1)C2	none (no result: BAZ2B block, HP1b chromo inh, JMJD2A Tudor)
CCOc1ccccc1/C=N/Nc1nc2c(N)ncnc2n1[C@H]1O[C@@H](CO)[C@H](O)[C@@H]1O	Sfp inh 56µM
CCN(CC)C(=O)[C@H]1CC(CC(=O)NC/C=C(\C)CCC=C(C)C)C(=O)N2CCc3c([nH]c4ccc(OC)cc34)[C@]12C (stereo not given in full)	HP1b chromo inh inconclusive, JMJD2A Tudor 50.1µM (no result: Sfp inh, BAZ2B block, G9a block)
O=[N+]([O-])c1ccc(/C=[N+](\[O-])[C@@H]2CCCC[C@@H]2/[N+]([O-])=C/c2ccc([N+](=O)[O-])o2)o1	Sfp inh inconclusive, BAZ2B block 2.5µM, G9a block 50µM
O=c1c2ccccc2oc2ccc(NCCCn3ccnc3)cc12	BAZ2B block 50.1µM, JMJD2A Tudor inconclusive (no result: G9a block)
CC1(C)NC(C(=O)O)Cc2c1[nH]c1ccccc21 (stereo not given)	G9a block 25µM
CN(CCN1CCOCC1)C(=O)CC1C(=O)NCCN1Cc1ccccc1C(F)(F)F (stereo not given)	G9a block 45µM
CCc1cccc(NC(=O)CCS(=O)(=O)c2ccc3nc(C)sc3c2)c1	G9a block 11µM (no result: Sfp inh)
COc1cc(NC(=O)c2cc([N+](=O)[O-])ccc2NC(=O)CNCc2ccccn2)cc(OC)c1	BAZ2B block inconclusive, JMJD2A Tudor 79µM
CCOc1cc(C(=S)N2CCOCC2)ccc1OS(=O)(=O)c1ccccc1	none
O[C@H](CN1CCN(c2cccc(Cl)c2)CC1)C(c1ccccc1)c1ccccc1	none (no result: BAZ2B block, G9a block, HP1b chromo inh, JMJD2A Tudor)
COCc1cc(C)nc(OCC(=O)N/N=C/c2ccc(O)cc2O)c1C#N	BAZ2B block 40µM
O=C(c1cc[n+]([O-])cc1)N1CCc2c([nH]c3ccccc23)C1c1ccccc1Cl (stereo not given)	BAZ2B block inconclusive (no result: G9a block)
c1ccc(OCc2nn3c(Cn4cnc5ccccc54)nnc3s2)cc1	Sfp inh inconclusive, G9a block inconclusive, HP1b chromo inh inconclusive
CCOc1ccc(OCC)c(NC(=O)CN2CCN(CC(=O)NC(C)C)CC2)c1	Sfp inh inconclusive, BAZ2B block inconclusive, HP1b chromo inh inconclusive, JMJD2A Tudor 28.2µM (no result: G9a block)
CCOc1ccc(-n2c(Cc3cc(=O)[nH]c(=O)[nH]3)nnc2SCC(N)=O)cc1	BAZ2B block inconclusive, G9a block 45µM
O=C(CCNC(=O)c1ccc([N+](=O)[O-])cc1)NCC1COc2ccccc2O1 (stereo not given)	G9a block 50µM (no result: Sfp inh)
O=C1NN(c2ccc(Cl)cc2)C(=O)/C1=C\c1ccc(-c2cccc(C(=O)O)c2)o1	BAZ2B block 56.2µM, G9a block 15.8µM, HP1b chromo inh 44.7µM, JMJD2A Tudor 35.5µM
CCOc1ccc(NC(=O)CN2CCN(CC(=O)Nc3ccccc3OCC)CC2)cc1	none (no result: Sfp inh)
COc1ccc(NC(=O)CN2CCN(CC(=O)Nc3ccccc3Cl)CC2)c(OC)c1	G9a block 45µM
CN(C)c1ccc(C(=O)Nc2nnc(C3=COCCO3)o2)cc1	JMJD2A Tudor 79.4µM (no result: BAZ2B block)
CN1CCN(C(=S)c2cn(Cc3ccccc3)c3ccccc23)CC1	BAZ2B block inconclusive, G9a block 44.7µM, JMJD2A Tudor inconclusive
C=CCC1CCCC(=O)N2CC[C@H](O)C12 (stereo not given in full)	G9a block 79.4µM!
Cc1ccccc1C(=O)Nc1cccc(NC(=O)c2ncn[nH]2)c1	BAZ2B block inconclusive
COC(=O)c1c(NC(=O)c2cc3nc(-c4ccc(Br)cc4)cc(C(F)(F)F)n3n2)sc2c1CCCC2	none (no result: Sfp inh)
Cc1c(Cc2ccccc2)c(=O)[nH]c(=O)n1C	none (no result: Sfp inh, BAZ2B block, G9a block)
CCOc1ccc(C2=NC(c3ccncc3)=Nc3ccc(C)cc3N2)cc1OCC	BAZ2B block inconclusive, JMJD2A Tudor inconclusive (no result: Sfp inh)
O=C(COc1ccc(Br)cc1Cl)NC(=S)N1CCc2ccccc21	none
CCC1C(=O)CC(c2ccco2)NC1c1ccco1 (stereo not given)	none
COc1cccc(-n2ccnc2SCC(=O)Nc2cc(OC)ccc2OC)c1	BAZ2B block 28µM, G9a block inconclusive, HP1b chromo inh 45µM, JMJD2A Tudor 89µM
COc1ccc(/C=C/C(=O)c2ccc3c(c2)OCO3)c(OC)c1	none
CCN(CCCNC(=O)CNC(=O)c1nn(-c2ccc(OC)cc2)c(=O)c2ccccc12)c1cccc(C)c1	G9a block 32µM, JMJD2A Tudor inconclusive
COc1ccc(Cl)cc1NC(=O)CNCc1cccs1	BAZ2B block 71µM, HP1b chromo inh inconclusive, JMJD2A Tudor 4.5µM
O=C(c1ccccc1)N1CCN(C2CCCCC2)CC1	Sfp inh inconclusive, BAZ2B block inconclusive, G9a block 7.94µM, HP1b chromo inh inconclusive, JMJD2A Tudor 7.08µM
CCCNC(=S)N1CCN(C(c2ccccc2)c2ccccc2)CC1	none
COc1cc2c(cc1OC)C(CC#N)=NC(C)(C)C2	Sfp inh 79µM, G9a block inconclusive
Cc1cc(OCCCn2ccnc2)ccc1[N+](=O)[O-]	Sfp inh inconclusive, BAZ2B block 56µM, HP1b chromo inh inconclusive, JMJD2A Tudor 6.3µM (no result: G9a block)
COc1ccc(C)c2sc(NC(=O)c3ccc(S(=O)(=O)N(C)C)cc3)nc12	none (no result: Sfp inh)
COc1cc(/C=N/Nc2ccc(C(=O)O)cc2)cc(OC)c1OC	G9a block 50µM
O=C(NCCc1csc(-c2cccnc2)n1)c1cccc(C(F)(F)F)c1	none (no result: Sfp inh)
CC(=O)Nc1cccc(-c2csc(Nc3ncccn3)n2)c1	G9a block 16µM (no result: HP1b chromo inh, JMJD2A Tudor)
CCOc1cc(/C=C2/C(=O)ON=C2C)ccc1OCc1ccccc1F	Sfp inh 20µM, BAZ2B block inconclusive, G9a block inconclusive, JMJD2A Tudor inconclusive
CCCCOc1ccc(Cc2cnc(N)nc2N)cc1	none (no result: G9a block)
COc1cc(C(=O)NCC(=O)N/N=C/c2ccccn2)cc(OC)c1OC	Sfp inh 44.7µM, JMJD2A Tudor inconclusive
O=C(NCC1COc2ccccc2O1)c1ccc(F)c(S(=O)(=O)N2CCOCC2)c1 (stereo not given)	none (no result: Sfp inh)
Cc1c(C(=O)NCCc2ccccc2)oc2ccc(S(=O)(=O)N3CCOCC3)cc12	none
CNc1ccc(S(=O)(=O)NCC(=O)NCCCc2ccccc2)cc1[N+](=O)[O-]	BAZ2B block 50.1µM, G9a block 39.8µM, JMJD2A Tudor inconclusive
COc1ccn(C2CCCCO2)c(=O)n1 (stereo not given)	none (no result: Sfp inh, BAZ2B block, G9a block)
Cc1ccc(Cl)cc1NC(=O)Nc1cccc(OCc2cc(=O)n3ccccc3n2)c1	none (no result: Sfp inh)
CCc1ccccc1NC(=O)C1(S(=O)(=O)c2ccc(Cl)cc2)CC1	none (no result: Sfp inh)
CC(C)C[C@H](NC(=O)[C@H](CCCCN)NC(=O)CNC(=O)[C@H](CC(C)C)NC(=O)[C@@H](N)C(C)C)C(=O)N[C@@H](CO)C(=O)N[C@@H](CCC(N)=O)C(=O)N[C@@H](CCC(=O)O)C(=O)N[C@@H](CC(C)C)C(=O)N[C@@H](Cc1cnc[nH]1)C(=O)N[C@@H](CCCCN)C(=O)N[C@@H](CC(C)C)C(=O)N[C@@H](CCC(N)=O)C(=O)N[C@H](C(=O)N[C@@H](Cc1ccc(O)cc1)C(=O)N1CCC[C@H]1C(=O)N[C@@H](CCCNC(=N)N)C(=O)N[C@H](C(=O)N[C@@H](CC(N)=O)C(=O)N[C@H](C(=O)NCC(=O)N[C@@H](CO)C(=O)NCC(=O)N[C@H](C(=O)N1CCC[C@H]1C(N)=O)[C@@H](C)O)[C@@H](C)O)[C@@H](C)O)[C@@H](C)O	none (no result: BAZ2B block, G9a block, HP1b chromo inh, JMJD2A Tudor)
COc1ccc(N=Cc2c(O)c3ccccc3oc2=O)cc1	G9a block inconclusive
CCN(C(=O)CSc1nnc(Nc2ccccc2C)s1)C1CCS(=O)(=O)C1 (stereo not given)	G9a block 50µM
NCCCC(N)CC(=O)NCC1NC(=O)C(CO)NC(=O)C(N)CNC(=O)C(C2CCN=C(N)N2)NC(=O)/C(=C\NC(N)=O)NC1=O (stereo not given)	none (no result: BAZ2B block, HP1b chromo inh, JMJD2A Tudor)
